# In the supplement of paper PMC6555819:
# Assays:
# Test in all cases: PBM binding z-score (relative to random genomic background probes); higher = stronger binding; sequences stand for … in GC…GCGATTGACAGCGTAGAATGAAGG
# [1] = tested on: RARb homodimer (NR concentration 270 nM)
# In short: (§1)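 Probes were double-stranded and carried 34-nt variable regions with direct-repeat seeds, single-nucleotide variants, half-site ablations and random human genomic background sequences, printed on custom Agilent 4×180K protein-binding microarrays. Arrays were incubated 1 h with ligand-free nuclear receptor dimers in PBS pH 7.4, 2% milk, 0.02% Triton X-100, 1 mM DTT, 0.2 mg/mL BSA and 0.4 mg/ml salmon testes DNA. Antibodies against each partner (one per run) detected binding, and scanned fluorescence was regression-normalized. Binding z-scores use the random background probes as reference.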
# [2] = tested on: RARg:RXRa (NR concentration 270 nM, RXRa partner concentration 90 nM)
# In short: as §1
# [3] = tested on: RARg homodimer (NR concentration 270 nM)
# In short: as §1
# [4] = tested on: RXRa DBDmut IVT, anti-RXR (DBD mutation: RXRa K156A/R161A, NR concentration 90 nM)
# In short: as §1
# [5] = tested on: RXRa homodimer (NR concentration 180 nM)
# In short: as §1
# [6] = tested on: THRa:RXRa (NR concentration 90 nM, RXRa partner concentration 90 nM)
# In short: as §1
# [7] = tested on: THRa homodimer (NR concentration 90 nM)
# In short: as §1
# [8] = tested on: VDR homodimer (NR concentration 270 nM)
# In short: as §1
Sequence,PBM binding z-score [1],PBM binding z-score [2],PBM binding z-score [3],PBM binding z-score [4],PBM binding z-score [5],PBM binding z-score [6],PBM binding z-score [7],PBM binding z-score [8]
CTCGAAAGGTCGGTTGAGGTGAGTGTACGGATAA,2.49,2.68,2.86,0.363,2.49,5.02,1.78,1.29
CCGACTGGGGCAAAGGGTACCATACTCAGTACGA,0.849,0.946,0.506,-0.546,0.731,0.31,-0.963,0.0229
TCGAGTAGGTTAGTGGCATTCAGAATGGCGTCGA,-0.183,-0.478,-0.516,0.0324,-0.235,-0.441,-0.559,-0.54
ACAGAGAGGTGATGAAGGTAACTCAGGCTATCAT,0.584,0.531,0.832,-0.266,0.587,1.33,0.312,-0.222
AATACACGGTCATCGTAGGCCAGAGTACGCACAG,2.36,2.06,2.76,0.479,1.07,2.15,-0.0649,0.733
CGTCCATGGTCAAGGTCAGTGAAAGAGACTCGAA,3.21,3.15,3.78,0.79,2.4,2.84,1.79,1.02
CCTGCTAGGTCTTGGTCAGCTAATCTACAGTATG,0.408,-0.194,-0.144,0.336,-0.394,-0.178,-0.108,-0.656
CGTCCAAGGTCATAGGAGGTCAGTTAAGACAGAT,5.16,6.57,7.05,4.09,6.19,5.3,3,4.11
ATCTCTATGTAACCAAGTTCAGTGAATGCCGAAC,1.28,0.518,0.659,0.924,0.314,0.659,0.156,2.31
TCTGTTAGGTCAACGATGGTCAGCTAATCTGCTA,3.65,4.38,4.93,1.61,3.2,3.73,2.76,0.727
GATACAGGGTCAAGGCCAGATTACGCGTATTGAT,3.73,5.64,5.39,2.72,6.08,3.68,1.61,2.09
AGTCAAAGTTCACTAGGTAACATAAGATTCAGCT,3.84,4.96,5.9,4.29,3.76,2.08,0.138,4.22
TCGAGTAGGTTACCAATGGGCCATTCAGCTTTCT,0.543,0.598,0.337,0.37,0.688,0.184,-0.731,-0.805
CCTACTGGGCCACGAAAGGTCATTGGTTCAGTGA,4.95,4.88,4.56,0.546,5.25,3.8,1.18,3.08
CCTGCTGGGCCAAGGTCATTGATCAGTCAAAGCA,3.19,3.79,2.93,1.26,3.54,3.49,2.22,2.48
ACTAGCAGGCCCAGTTTGGGTCACTCAAACAAAG,1.42,0.324,0.28,-0.882,0.398,1.72,0.659,-0.243
AGAATGAGGTTACCAAATATCAGGGAAACGCTTG,0.779,1.91,1.86,1.24,2.52,2.67,0.824,0.512
TCTGTTAGTTGAAGGGCAACCGACGAGTCCGTTT,1.22,0.835,0.708,1.1,0.588,0.412,0.0955,1.67
TAGCCTAGGTCAGATCGGACCAGTATACGCTATA,1.86,2.7,3.46,-0.00524,1.46,2.55,-0.155,-0.597

Sequence,PBM binding z-score [1],PBM binding z-score [2],PBM binding z-score [3],PBM binding z-score [4],PBM binding z-score [5],PBM binding z-score [6],PBM binding z-score [7],PBM binding z-score [8]
CCTATTAGTTGACCCTAAGGGCAACCGAAGCTCG,3.48,4.12,2.5,0.762,5.73,4.02,3.25,1.72
GCTGCTAAGTCAACTGATGGTCAGCTAAAGCTCG,0.11,0.204,-0.211,0.184,-0.0847,-0.519,-1.1,-1.02
TCTTGTAGATCTAGCAGGTTAAGAAAGCCTGAGT,0.195,-0.205,-0.19,0.705,0.231,0.286,-0.115,-0.0564
TCGAGTAGGTTACCAATGGGGCAGTCAGCTTTCT,0.628,1.29,0.257,0.0356,0.404,-0.0981,-1.12,-1.05
TCTAGTTGGTCAAACGTCACACACTCGAAATGCG,0.78,0.926,0.831,1.2,1.04,0.288,0.167,0.2
TAGCCTAGGTCATTGGGCCAGTATTGTACGCATC,2.89,3.78,4.05,1.46,2.62,2.88,0.793,1.03
CAAACTAGGTCAAAGGTCGAAGTCGAGCCAACCA,3.9,7.26,5.75,2.51,8.7,4.01,0.604,1.73
CAAACTAGGTCACGAAACGTCAAAGTCGAATGAC,3.21,4.59,5.27,1.07,3.8,3.28,1.52,0.534
CAAACTAGGTCACGAAAGGTCATAGTCGAATGAC,5.66,7.6,8.4,2.64,8.01,5.09,2.8,3.75
GCTCGTTGGTCAGTAAAAGGTCACACACCGGTCG,5.31,5.69,5.36,0.666,5.85,3.91,2.35,2.44
TAGCCTAGGTCATGGGCGAGTATACCACGCGAAC,2.97,4.08,4.15,0.379,3.57,3.11,1.11,0.339
TGAATGAAGTTATAAGATCAGGGAACGTTGCAAA,-0.946,-0.0858,-0.101,-0.953,-0.319,-0.471,-0.931,-0.524
TCTAGTTGGTCAAAGGTCACACCCTCGAAATGCG,5.03,6.9,6.12,2.29,8.03,4.02,2.2,3.2
GCGACTGGGGCAAAGCAAGTTACCATAAGGTTGG,0.158,0.0953,0.244,-0.247,0.26,0.526,-0.346,-0.341
AATACAGGGTCACTAGGCCAGAGAAGGTACGAAT,3.45,5.18,4.96,2.58,5.52,3.52,1.18,2.31
CCTTACGGGTCTCTGACAGGTTATAGCATTTGGA,-0.0333,0.29,0.275,0.321,0.277,0.0789,-0.175,-0.188
TCGACTAGGTTAGGGGCATTCAGAATGGCGTCGA,0.889,0.355,0.408,0.884,0.798,1.03,0.253,0.473
CCTTACGGGTCACTGACAGGTTATAGCCTTTGGA,3.15,5.69,4.21,2,4.83,2.9,0.294,1.14
TGATATAGGTAATACAGGTGAAAGTCGGCATCTA,0.513,0.793,0.583,-0.27,1.12,0.952,0.267,0.316

Sequence,PBM binding z-score [1],PBM binding z-score [2],PBM binding z-score [3],PBM binding z-score [4],PBM binding z-score [5],PBM binding z-score [6],PBM binding z-score [7],PBM binding z-score [8]
GCAGACAGGTGAAAGGCAGGTAACTCAGGGTGGC,0.611,0.314,-0.0429,-0.432,0.602,1.23,0.167,-0.284
ATCTCTAGGTGAGACTCAGTTCAGTGAAGAACGC,0.564,0.527,0.376,0.062,0.00106,0.954,0.42,0.761
CCTAGTTGGTCACGGTCACACACGCTATAGGTAC,2.79,1.84,2.25,1.13,0.982,1.05,1.4,0.987
AATAGTTGGTCAGCTGAGGTCACACACAATTCGG,4.34,4.25,4.37,1.48,4.26,4.94,5.21,3.62
TCTTGTACATCAGCAGGTTAAGAAAGCTGGCCAA,0.266,0.217,-0.00852,0.924,0.606,0.455,-0.157,0.111
ATATCTAGGTAAGACTCAGTTCAGTGAAGAACGC,0.918,0.275,0.108,0.525,0.354,0.631,0.604,1.41
TCGAGTAGGTTAGTCGGGGCATTCACCCAACATA,0.552,0.0959,-0.000869,0.343,0.097,1.31,0.381,0.754
TCTTGTAGATCAGCAGGTTAATAAAGCTGGCCAA,-0.292,-0.0895,-0.342,0.531,0.393,0.0327,-0.292,-0.451
ATCTCTAGGTAACCAAGTTCAGTGAATGCCGAAC,1.52,0.894,0.853,0.991,0.572,1.6,0.96,2.99
TCATATAGGTAAACAGGTGAAAGTGCGTAAGTTA,1.09,0.642,0.552,1.66,1.17,0.829,0.583,0.623
ATCTAAAGGTCGTGAGGTGAGTATACAGAAAGGC,3.14,4.55,4.01,2.22,5.37,3.44,1.84,1.7
TCGAGTTGGTTACCAATGGGGCATTCAGCTTTCT,-0.231,-0.62,-0.85,0.662,-0.558,-0.69,-1.23,-0.117
TCGAGTAGGTCAGGGGCATTCAGAATGGCGTCGA,2.9,3.14,3.99,0.647,2.5,1.6,0.0377,0.669
CGTCCCAGGTCAATGCTAGGTCAGTGAAAGCATT,4.23,6.41,5.01,1.99,3.1,4.25,2.99,1.74
GGAAGGAGGGCAAAGTTGATAGCATCTGTCGACG,1.91,2.07,1.55,1.37,1.89,1.04,0.664,1.44
CGTCCAACGTCATAGGAGGTCAGTGAAGACAGAT,2.87,1.79,2.24,0.609,1.59,3.15,0.654,1.02
CCTATTAGTTGACCATTAGGGCAACCGAAGCTCG,1.68,0.667,0.891,0.456,0.374,0.945,0.78,0.844
TGTCAAAGTTCAAAGGTATCGTAAGTATCCACAC,3.71,5.75,6.26,4.47,6.28,2.56,-0.19,4.53
